The values that follow come from PubChem BioAssay (NCATS).

Experiment [1] can be described thus: Quantitative High-Throughput drug screen in 47 multiple myeloma cell lines against the NCATS MIPE library collection: Karpas25_ECACC cell viability assay (AID 1918968; also: nearly all actives have a fitted effect of over 35% in size). The following applies: Karpas25 myeloma viability, CellTiter-Glo ATP, 48 h; series mostly up to 45.8 µM. The procedure, abridged:
(§1)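 Relative luminescence from CellTiter-Glo served as the viability signal, referenced to DMSO-treated (100%) and cell-free medium (0%) controls. Treatment lasted 48 hours at 37C with 500 cells per well.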
On the technique in general: Cellular ATP, detected with luciferase, serves as a proxy for viable cell number.

The nature of experiment [2]: Quantitative High-Throughput drug screen in 47 multiple myeloma cell lines against the NCATS MIPE library collection: KMS12BM_JCRB cell viability assay (AID 1918971). Also: nearly all actives have a fitted effect of over 35% in size. The note with it: KMS12BM myeloma viability, CellTiter-Glo ATP, 48 h; series mostly up to 45.8 µM. The procedure, abridged:
(§2)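 CellTiter-Glo luminescence (ATP) after 48 h compound exposure, 37C/5% CO2; 500 cells/well; MIPE 4.0 approved/investigational drugs pinned in; DMSO = 100%, media only = 0% viability.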

Experiment [3] can be described thus: Quantitative High-Throughput drug screen in 47 multiple myeloma cell lines against the NCATS MIPE library collection: KMS12PE_JCRB cell viability assay (AID 1918972). Also: nearly all actives have a fitted effect of over 30% in size. The following applies: KMS12PE myeloma viability, CellTiter-Glo ATP, 48 h; series mostly up to 45.8 µM. An outline of the steps:
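Viability readout: CellTiter-Glo luminescence following 5 min room-temperature incubation with reagent. Prior exposure: 48 h, 37C, humidified 5% CO2, 500 cells per well.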

The nature of experiment [4]: Quantitative High-Throughput drug screen in 47 multiple myeloma cell lines against the NCATS MIPE library collection: KMS27_JCRB cell viability assay (AID 1918970). Also: nearly all actives have a fitted effect of over 30% in size. The note with it: KMS27 myeloma cells, CellTiter-Glo ATP viability, 48 h; viability (% of DMSO): at 45.8 µM (top of the series). An outline of the steps:
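CellTiter-Glo luminescence after 48 h drug exposure at 37 °C; 500 cells/well, 1536-well format, pin-tool compound addition; DMSO = 100%, media-only = 0% viability.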

Experiment [5] in a line: Quantitative High-Throughput drug screen in 47 multiple myeloma cell lines against the NCATS MIPE library collection: KMS26_JCRB cell viability assay (AID 1918975). Also: nearly all actives have a fitted effect of over 45% in size. The following applies: KMS26 myeloma cells viability, CellTiter-Glo ATP, 48 h; series mostly up to 45.8 µM. The procedure, abridged:
as §2

Experiment [6] is described as follows: Quantitative High-Throughput drug screen in 47 multiple myeloma cell lines against the NCATS MIPE library collection: KMS21BM_JCRB cell viability assay (AID 1918974). The following applies: ATP luminescence, 48 h; viability: at 45.8 µM (top of the series). The procedure, abridged: as §1
Experiment [7] can be described thus: Quantitative High-Throughput drug screen in 47 multiple myeloma cell lines against the NCATS MIPE library collection: MMM1_PLB cell viability assay (AID 1918976). Also: nearly all actives have a fitted effect of over 35% in size. The following applies: MMM1 myeloma cells viability, CellTiter-Glo, 48 h; series mostly up to 45.8 µM. The procedure, abridged:
(§3)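 Cells were exposed to library compounds for 48 hours, after which ATP was measured by CellTiter-Glo. Signal was taken as median relative luminescence units.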

Experiment [8] can be described thus: Quantitative High-Throughput drug screen in 47 multiple myeloma cell lines against the NCATS MIPE library collection: NCIH929_DSMZ cell viability assay (AID 1918978). Also: nearly all actives have a fitted effect of over 35% in size. The following applies: NCI-H929 myeloma viability, CellTiter-Glo ATP, 48 h; series mostly up to 45.8 µM. The procedure, abridged:
as §3

Experiment [9] in a line: Quantitative High-Throughput drug screen in 47 multiple myeloma cell lines against the NCATS MIPE library collection: MOLP8_DSMZ cell viability assay (AID 1918977). Also: nearly all actives have a fitted effect of over 45% in size. The following applies: MOLP8 myeloma viability, CellTiter-Glo ATP luminescence, 48 h; series mostly up to 45.8 µM. The procedure, abridged:
as §3

The nature of experiment [10]: Quantitative High-Throughput drug screen in 47 multiple myeloma cell lines against the NCATS MIPE library collection: KMS20_JCRB cell viability assay (AID 1918973). Also: nearly all actives have a fitted effect of over 45% in size. The note with it: CellTiter-Glo ATP, 48 h; series mostly up to 45.8 µM. An outline of the steps:
as §1

Records with an inconclusive call do not appear. Activity calls are given as the source filed them. Calls follow the shape of the dose curve; as a rule, active = well fitted curve in the direction sought with a large enough effect; inconclusive = small, poorly fitted or top-dose-only effect, or another doubt; inactive = no such curve, though single readings can be large; an effect the other way counts as inactive or inconclusive.

In general, viability refers to a read-out of living cells in per cent, often relative to untreated cells.
Potency is read from the fitted curve at half-maximal effect.

Turning to `NC(N)=Nc1nc(CSCCC(N)=NS(N)(=O)=O)cs1`, in experiment [1], the Potency was 11.8 µM (active). For the same compound, the Potency result in experiment [2] and in [3] was “inactive” in each case.

As to `CC1CNc2c(cccc2S(=O)(=O)N[C@@H](CCCN=C(N)N)C(=O)N2CC[C@@H](C)C[C@@H]2C(=O)O)C1` (stereo partly specified), the Potency result in [1] and in experiment [5] was “inactive” in each case. Further, the Potency in [4] is 14.8 µM (active).

Take `NS(=O)(=O)c1ccc(Nc2nc(OCC3CCCCC3)c3[nH]cnc3n2)cc1`: the Potency in experiment [1] was 13.2 µM (active); in [2], 26.4 µM (active); in [3], 20.9 µM (active); in experiment [6], 4.18 µM (active); in experiment [7], 2.09 µM (active); in [8] it was 4.18 µM (active).

Regarding `Clc1ccc(COC(Cn2ccnc2)c2ccc(Cl)cc2Cl)c(Cl)c1` (stereo unspecified), the Potency in experiment [1] was 18.7 µM (active); in experiment [2] it was 20.9 µM (active); in experiment [3], 18.7 µM (active); in [6] it was 37.2 µM (active); in experiment [5], 23.5 µM (active); in [7], 16.6 µM (active). Also, the Potency in experiment [9] was 18.7 µM (active).

For `CN[C@@H]1CN(c2ccc3c(=O)c(C(=O)O)cn(-c4nccs4)c3n2)C[C@@H]1OC`, the Potency in experiment [1] was 5.12 µM (active); in [2], 0.645 µM (active); in [10], 6.45 µM (active); in experiment [5] it was 18.2 µM (active); in experiment [9], 6.45 µM (active); in [8], 1.62 µM (active). Moreover, the Potency entry in experiment [3] was “inactive”.

For the compound `NC1(C(=O)N[C@@H](CCO)c2ccc(Cl)cc2)CCN(c2ncnc3[nH]ccc23)CC1`, the Potency was 0.418 µM (active) in [1]; 0.418 µM (active) in [3]; 1.18 µM (active) in experiment [10]; 0.209 µM (active) in experiment [5]; 0.0105 µM (active) in [7]; 0.0833 µM (active) in [8]. For the same compound, the Potency result in experiment [2] is “inactive”.

`COc1ccc(-c2oc3c(CC=C(C)C)c(O)cc(O)c3c(=O)c2O)cc1`: the Potency in [1] is 14.8 µM (active); in experiment [5], 16.6 µM (active); in [8] it was 10.5 µM (active). Besides, in [4], the Potency entry was “inactive”.

Consider `CN[C@@H](C)[C@H]1[C@H](O)C[C@@]2(C)[C@@H]3CC[C@H]4C(C)(C)[C@@H](NC)CC[C@@]45C[C@@]35CC[C@]12C`, for which the Potency entry in experiment [1], in experiment [4], in experiment [5], in experiment [9] and in [8] was “inactive” each time. For the same compound, the viability in experiment [6] is 62.4% (active).

As to `OC(c1cc(C(F)(F)F)nc2c(C(F)(F)F)cccc12)C1CCCCN1` (stereo unspecified), the Potency in experiment [1] was 16.6 µM (active); in experiment [2] it was 26.4 µM (active); in [3] it was 20.9 µM (active); in experiment [10], 10.5 µM (active); in [5], 29.6 µM (active); in [7] it was 23.5 µM (active). Moreover, the Potency was 23.5 µM (active) in [9] and 20.9 µM (active) in [8].
